This is part of a sample that, as a whole, favours compounds with a hit. Of some 83,000 tested, about 20% had one in any assay.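 96-well plates, one dose, 48 hours. Percent growth reported; active if below 10.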 A number with no mark means an inactive call. Activity calls are given as the source filed them.
Columns and labels:
Assay in all cases: NCI-60 one-dose screen, 48 h (100 = growth as untreated, 0 = no growth, -100 = all killed)
Settings in all cases: 10 µM unless noted
DU-145 prostate = tested on: DU-145 prostate
K-562 leukemia = tested on: K-562 leukemia
MALME-3M melanoma = tested on: MALME-3M melanoma
MDA-MB-231 breast = tested on: MDA-MB-231 breast
RXF 393 renal = tested on: RXF 393 renal
SF-268 CNS = tested on: SF-268 CNS
SF-295 CNS = tested on: SF-295 CNS
SF-539 CNS = tested on: SF-539 CNS
UACC-257 melanoma = tested on: UACC-257 melanoma
M14 melanoma = tested on: M14 melanoma
HCT-15 colon = tested on: HCT-15 colon
HT29 colon = tested on: HT29 colon
SNB-75 CNS = tested on: SNB-75 CNS
SNB-19 CNS = tested on: SNB-19 CNS
U251 CNS = tested on: U251 CNS
PC-3 prostate = tested on: PC-3 prostate
SK-MEL-5 melanoma = tested on: SK-MEL-5 melanoma
UACC-62 melanoma = tested on: UACC-62 melanoma
LOX IMVI melanoma = tested on: LOX IMVI melanoma
SK-MEL-28 melanoma = tested on: SK-MEL-28 melanoma

Compound | growth (DU-145 prostate) | growth (K-562 leukemia) | growth (MALME-3M melanoma) | growth (MDA-MB-231 breast) | growth (RXF 393 renal) | growth (SF-268 CNS) | growth (SF-295 CNS) | growth (SF-539 CNS) | growth (UACC-257 melanoma) | growth (M14 melanoma) | growth (HCT-15 colon) | growth (HT29 colon) | growth (SNB-75 CNS) | growth (SNB-19 CNS) | growth (U251 CNS) | growth (PC-3 prostate) | growth (SK-MEL-5 melanoma) | growth (UACC-62 melanoma) | growth (LOX IMVI melanoma) | growth (SK-MEL-28 melanoma)
Clc1cc(Cl)cc(Nc2ccc3cc(OCCCN4CCOCC4)ccc3n2)c1 | 40.6% | -27.3% (active) | 66.5% | -5.22% (active) | 5.08% (active) | 46.9% | -59.7% (active) | 9.86% (active) | 49% | 12.6% | 7.18% (active) | -39.5% (active) | 11% | 38.5% | 2.35% (active) | 21.8% | 71% | 12.9% | -77.6% (active) | 27.8%
CN(C)c1ccc(-c2cc(-c3ccc(Nc4nc(Nc5ccc(Cl)cc5)nc(Nc5ccc(Cl)cc5)n4)cc3)no2)cc1 | 47.7% | 24.8% | 54% | 35.6% | -42.1% (active) | 45% | -16.8% (active) | 46.1% | 65.7% | 61.6% | 39% | 33.9% | 19.6% | 65.7% | 27.4% | 6.65% (active) | 34.5% | 66.2% | 29% | 31.3%
COc1cccc(-c2nn(-c3ccccc3)cc2-c2ccnc(NCCCNC(=O)c3cccc(C(F)(F)F)c3)c2)c1 | 52.3% | 18% | 9.81% (active) | 23.6% | 36% | 57.4% | 27.3% | 30.6% | 12.1% | 28.2% | 21% | 8.77% (active) | 58.6% | 45.3% | 24.7% | 13.3% | -64.4% (active) | 23.9% | 28% | 50.3%
NS(=O)(=O)c1cnccc1Oc1cccc2cccnc12 | 108% | 82.4% | 96% | 102% | 104% | 101% | 120% | 88.3% | 114% | 98.8% | 90.5% | 107% | 89.6% | 99.6% | 102% | 95.9% | 106% | 104% | 96% | 109%
C#Cc1cccc(NC(=O)c2ccc(NC(=O)CCl)cc2)c1 | 42.4% [8.25 µM] | 7.87% [8.25 µM] (active) | -83.5% [8.25 µM] (active) | -22.8% [8.25 µM] (active) | 47.9% [8.25 µM] | -8.76% [8.25 µM] (active) | 75.4% [8.25 µM] | -94.7% [8.25 µM] (active) | 43.3% [8.25 µM] | -60.6% [8.25 µM] (active) | -57% [8.25 µM] (active) | 34.5% [8.25 µM] | 32.2% [8.25 µM] | 8.27% [8.25 µM] (active) | -90.1% [8.25 µM] (active) | -46.6% [8.25 µM] (active) | -56.7% [8.25 µM] (active) | 7.2% [8.25 µM] (active) | -77.5% [8.25 µM] (active) | 54% [8.25 µM]
O=C(NC(CSSCC(NC(=O)c1ccccc1)C(=O)O)C(=O)O)c1ccccc1 (stereo not given) | 114% | 96% | 109% | 110% | 116% | 99.4% | 106% | 102% | 102% | 98.9% | 99.8% | 103% | 102% | 107% | 104% | 95.8% | 108% | 99.6% | 95.7% | 118%
CC(C)Sc1nc(NNC(N)=S)c(C#N)c(-c2ccc(F)cc2)n1 | 110% | 92.5% | 117% | 98% | 101% | 101% | 93.7% | 91.7% | 101% | 104% | 95.9% | 115% | 62.6% | 97% | 95% | 102% | 93.3% | 91.1% | 98.6% | 113%
CNC(=O)c1cc(Oc2cccc3nc(Nc4ccc(F)c(Cl)c4)ccc23)ccn1 | 93.2% | 26% | 40.2% | 62.7% | 75.3% | 54.5% | 87% | 55.9% | 40% | 51.8% | 16.5% | 81.4% | 87.6% | 43.6% | 26.7% | 30.8% | 12.3% | 25.3% | 27% | 65.7%

— PubChem BioAssay (NCI)
